Test results: PubChem BioAssay AID620 (Sanford-Burnham Center for Chemical Genomics, 2007)
Screen size: about 87,000 compounds; about 360 (0.41%) were called active. The sample holds actives, similar compounds and a random draw of the others, so the mix is not that of the screen. No stated cut-off is given here; in the data, active means cytotoxicity above about 50%; inactive means the rest.

Test: cytotoxicity in HT1080 fibrosarcoma cells, cell-based, fluorescence readout (AID 620);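 further: cells exposed to compound overnight then 4 h with Alamar Blue; 0% = vehicle DMSO and 100% = killing control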
Details: HT1080 viability, at 10 µM, hits give high values

Row | SMILES | cytotoxicity
1 | Cc1cc(NC(=O)COC(=O)c2cccc(S(=O)(=O)N3CCOCC3)c2)no1 | 8.4% (inactive)
2 | CC(=O)n1nc(-c2ccccc2)nc1NCc1ccc(F)cc1 | -1.3% (inactive)
3 | CC[C@H]1CN2CCc3cc(OC)c(OC)cc3[C@@H]2C[C@@H]1C[C@H]1NCCc2cc(OC)c(OC)cc21 | 78.8% (active)
4 | C=CCn1cc(C(=O)OC)c(=O)c2cc(S(=O)(=O)N3CCC(C)CC3)ccc21 | 6.1% (inactive)
5 | Cc1cc(-n2c(C)cc(C(=O)COc3ccc4ccc(=O)oc4c3)c2C)no1 | 7.7% (inactive)
6 | Cc1nn(Cc2n[nH]c(=S)n2Cc2ccccc2)c(C)c1Cl | -7% (inactive)
7 | COc1ccc(NS(=O)(=O)c2cc(OC)ccc2NC(=O)c2cc(C)oc2C)cc1 | 54% (active)
8 | N#CC1=C(N)Oc2cc3ccccc3cc2C1c1cccs1 (stereo unspecified) | -2.7% (inactive)
9 | O=C(CC1(O)C(=O)Nc2cc(Cl)cc(Cl)c21)c1ccccc1O (stereo unspecified) | -66.6% (inactive)
10 | COc1ccc(CCNS(=O)(=O)c2ccc3c(c2)oc(=O)n3C)cc1OC | 3.2% (inactive)
11 | COCCn1nnnc1C(c1ccc2ncccc2c1)N1CCN(c2ccccc2F)CC1 (stereo unspecified) | -18.9% (inactive)
12 | CCN(CC)CCNC(=O)c1c(O)c2c([nH]c1=O)CCCC2 | 0.6% (inactive)
13 | COc1cc(NC(=O)c2cccs2)c(C(=O)OCC(=O)NCc2ccccc2)cc1OC | 9.6% (inactive)
14 | O=C(Nc1ccc(N2CCOCC2)c(Cl)c1)c1ccc(F)cc1 | 56.2% (active)
15 | COc1ccc2[nH]c(=O)c(C(c3nnnn3C3CCCC3)N3CCN(Cc4ccc5c(c4)OCO5)CC3)cc2c1 (stereo unspecified) | -0.4% (inactive)
16 | Cc1cc(C(=O)CNCc2ccco2)c(C)n1-c1ccc(F)cc1 | 2.4% (inactive)
17 | COc1ccc(NC(=O)CCN2CCCCC2)cc1 | 9% (inactive)
18 | CCOC(=O)c1[nH]c(C)c(C(=O)Nc2ccc(C)c(F)c2)c1C | -2.9% (inactive)
19 | CCN1CC=C2C(C#N)=C(N)C(C#N)(C#N)[C@H](c3ccoc3)[C@H]2C1 | -2.2% (inactive)
20 | Clc1ccccc1-c1nnc2sc(-c3ccncc3)nn12 | -1.3% (inactive)
21 | CCc1ccc(NC(=O)c2ccccc2NC(=O)C2CCCO2)cc1 (stereo unspecified) | -5.7% (inactive)
22 | Cc1cc2c(N)cccc2nn1 | -9.9% (inactive)
23 | COc1ccc(OC)c(Nc2cc(-c3ccccc3)nc(N)n2)c1 | 56.1% (active)
24 | O=C(OC1CCS(=O)(=O)c2sccc21)c1ccccc1 (stereo unspecified) | -6.9% (inactive)
25 | N#Cc1ccccc1Cn1c(=O)n(C2CCCC2)c(=O)c2ccccc21 | 4.1% (inactive)
26 | O=C(NCC(c1cccs1)N1CCOCC1)c1ccc(Br)o1 (stereo unspecified) | 56.3% (active)

Row | SMILES | cytotoxicity
27 | CC(=O)c1c(C)[nH]c(C(=O)N2CCN(c3ncccn3)CC2)c1C | -1.6% (inactive)
28 | COc1ccc(Cl)cc1NC(=O)/C=C\C(=O)O | -3.8% (inactive)
29 | CCOC(=O)c1ccccc1NS(=O)(=O)c1ccc(C)cc1 | 6.9% (inactive)
30 | Cc1ccc(C)c(NC2=NC3(CCCCC3)N=C(N)N2)c1 | 4.3% (inactive)
31 | O=C(C1CC1)N1CCN=C1SCc1ccccc1Cl | -3.4% (inactive)
32 | CC1=CC(C)(C)N(S(=O)(=O)c2ccc(C)cc2)c2ccccc21 | 64.3% (active)
33 | CCOC(=O)c1c(C)[nH]c2cc(Br)c(OC)cc12 | -9% (inactive)
34 | CC1CCc2c(sc3ncnc(SCC(=O)c4ccccc4)c23)C1 (stereo unspecified) | 4.4% (inactive)
35 | CCN1C(=O)/C(=C\N2CCCCCC2)SC1=S | -5.6% (inactive)
36 | CCOC(=O)c1[nH]c(C)c(C(=O)Nc2ccc(C)c(C)c2)c1C | -11.9% (inactive)
37 | C=CCn1c(SCc2c(C)noc2C)nc2ccccc2c1=O | 60.3% (active)
38 | CCc1c(C)nc2ncnn2c1NCCc1ccccc1 | -9.2% (inactive)
39 | CCc1nc2c(sc3nc4c(cc32)COC(C)(C)C4)c(=O)n1Cc1ccco1 | 1.2% (inactive)
40 | COCCCNC(=O)CC(NS(=O)(=O)c1ccc(Cl)cc1)c1ccco1 (stereo unspecified) | -9.5% (inactive)
41 | C=CCNC(=O)C12CC3(C)CC(C)(CC(C)(C3)C1)C2 | -24.6% (inactive)
42 | Cc1noc(C)c1CSc1nc2ccccc2c(=O)n1-c1ccccc1 | 48.9% (inactive)
43 | O=C(CCc1nc(-c2ccccc2)no1)NCc1ccco1 | 6.9% (inactive)
44 | COc1ccc(NC(=O)/C(Cl)=C(/Cl)S(=O)Cc2ccccc2)cn1 (stereo unspecified) | 95.5% (active)
45 | Cc1nn(Cc2ccc(F)cc2)c(C)c1NC(=O)c1cnn2c1NC(c1cccs1)CC2C(F)(F)F (stereo unspecified) | 11% (inactive)
46 | O=C(COc1ccc(S(=O)(=O)Nc2ccccc2)cc1)N1CCOCC1 | -4.7% (inactive)
47 | Cc1ccc2cc(CN(Cc3ccco3)C(=O)c3cccs3)c(=O)[nH]c2c1 | 59.8% (active)
48 | COC(=O)N1[C@H](C)C=C[C@]1(Cc1ccccc1)C(=O)OC | -24.7% (inactive)
49 | Cc1cc(NC(=O)c2ccco2)ccc1-n1cnnn1 | -8.1% (inactive)
50 | Cc1ccc(-c2nc(CS(=O)CC(=O)NC3CCC(C)CC3)c(C)o2)cc1 (stereo unspecified) | -9.8% (inactive)
51 | COc1ccc(NS(=O)(=O)c2cc(C)ccc2C)cc1 | 2.8% (inactive)
52 | CCOC(=O)c1ccccc1Nc1cn(C(C)=O)c2ccccc12 | 53.7% (active)

Row | SMILES | cytotoxicity
53 | O=C1C=C(N(CCO)CCO)C2(CCCCC2)O1 | -7.3% (inactive)
54 | CS(=O)(=O)N1CCCC(C(=O)NCCCN2CCc3ccccc3C2)C1 (stereo unspecified) | -1.1% (inactive)
55 | CCC(C)NS(=O)(=O)c1ccc(-c2csnn2)s1 (stereo unspecified) | -2.6% (inactive)
56 | CC(=O)N1CCc2cc(S(=O)(=O)NC(C(=O)Nc3nc(C)cs3)C(C)C)ccc21 (stereo unspecified) | 11.9% (inactive)
57 | COc1nc(NCc2ccco2)nc(N2CCC(C)CC2)n1 | -3.4% (inactive)
58 | C=CCn1c(N2C(=O)CC(Cc3ccccc3)C2=O)nc2ccccc21 (stereo unspecified) | 5.8% (inactive)
59 | O=C(Cn1nnc(-c2ccccc2NC(=O)c2cccs2)n1)Nc1ccccc1 | 0.3% (inactive)
60 | CCOC(=O)c1c(C)[nH]c(C(=O)COC(=O)CNC(=O)C2CCCCC2)c1C | 0.3% (inactive)
61 | C=CCn1c(SCc2c(C)noc2C)nc2cc(C(=O)O)ccc2c1=O | 25.6% (inactive)
62 | CCOC(=O)C1CCCN(C(=O)C2CCN(S(=O)(=O)c3cnc[nH]3)CC2)C1 (stereo unspecified) | 3.9% (inactive)
63 | CC(=O)c1cn(CC(=O)Nc2ccccc2C)c2ccccc12 | -1.9% (inactive)
64 | c1ccc(NCc2nnc3n2CCCCC3)cc1 | 1.8% (inactive)
65 | O=C(Nc1ccc2nc(-c3ccccc3)[nH]c2c1)c1cccs1 | 56.7% (active)
66 | CC(C)(C)C(=O)Nc1sc2c(c1C#N)CCCCC2 | 5.8% (inactive)
67 | CC(=O)NC1=NN(C(C)=O)C2(CCCCC2)S1 | 0.7% (inactive)
68 | CCCCCC(=O)OC(CN1CCCCC1)CN1CCCC1=O (stereo unspecified) | 6.6% (inactive)
69 | COCCOC(=O)c1[nH]c2c(c1C)C(=O)CC(c1ccco1)C2 (stereo unspecified) | 67.1% (active)
70 | Cc1oc2c(c1C(=O)c1ccccc1)C(=O)C(=O)c1ccccc1-2 | 107% (active)
71 | COc1ccc(NC(=O)c2cc(OC)c(OC)c(OC)c2)cn1 | 3.1% (inactive)
72 | CCOC(=O)c1cnc(SCc2ccc(C)cc2)nc1N | 5.8% (inactive)
73 | COC(=O)c1cc(NS(=O)(=O)c2ccc(OC)c(OC)c2)ccc1Cl | 3.3% (inactive)
74 | Cc1cc(C(=O)OCC(=O)NCc2ccco2)c(C)n1-c1ccccc1 | 62.1% (active)
75 | COc1cc(C2CC(=O)c3cnc(N)nc3C2)cc(OC)c1OC (stereo unspecified) | 0.9% (inactive)
76 | Cc1cc(C)n(-c2nc3ccccc3nc2N2CCOCC2)n1 | -0.9% (inactive)
77 | COc1ccccc1C(=O)N1CCN(c2cccc(C(F)(F)F)c2)CC1 | 58.7% (active)
78 | COc1cccc(-c2nnc3n2N=C(c2cc(OC)ccc2OC)CS3)c1 | 5.5% (inactive)

Row | SMILES | cytotoxicity
79 | Cc1oc(-c2ccccc2F)nc1CN1CCC(C(=O)NCc2cccs2)CC1 | -2.2% (inactive)
80 | Cc1cc(NC(=O)Nc2cc(C)nn2-c2ccccc2)n(-c2ccccc2)n1 | 4.3% (inactive)
81 | Cc1ccc(-c2noc(CCCN3C(=O)c4ccccc4C3=O)n2)cc1 | -3.5% (inactive)
82 | COC(=O)[C@H](CCSC)NC(=O)Nc1ccc(OC)c(Cl)c1 | -10.8% (inactive)
83 | O=C(Nc1cccc(Cl)c1)N(CCN1CCOCC1)Cc1cccc(Cl)c1 | 24% (inactive)
84 | O=c1[nH]c2ccccc2nc1N1CCOCC1 | -5% (inactive)
85 | O=C(CCl)Nc1cc(-c2ccccc2)nn1-c1ccccc1 | 54.1% (active)
86 | NC(=O)C1CCN(C(=S)c2cccs2)CC1 | 8.7% (inactive)
87 | O=S(=O)(Nc1ccccn1)c1ccc(Cl)cc1 | -6.1% (inactive)
88 | CCN(CC)c1ccc(-c2nn3c(-c4n[nH]c5c4CCC5)nnc3s2)cc1 | 55.1% (active)
89 | c1ccc(-c2noc(C3CCCCC3)n2)nc1 | -7.2% (inactive)
90 | CCOc1cccc(N2C(=O)CC(N3CCC(C(N)=O)(N4CCCCC4)CC3)C2=O)c1 (stereo unspecified) | -6.9% (inactive)
91 | CCC(C)[C@H](NC(=O)NCc1cccs1)C(=O)O (stereo partly specified) | 8.7% (inactive)
92 | COc1cccc(N2CCN(C(=O)c3[nH]c(C)c(C(C)=O)c3C)CC2)c1 | 51% (active)
93 | CCOC(=O)c1ccc(NC(=O)c2c(C)[nH]c(C(=O)OCC)c2C)cc1 | 5.5% (inactive)
94 | CCN(CC)C(=O)CSc1nc2sc(C)c(C)c2c(=O)[nH]1 | -6.3% (inactive)
95 | CN1CC=C2C(C#N)=C(N)C(C#N)(C#N)[C@H](c3ccoc3)[C@H]2C1 | -7.5% (inactive)
96 | CCNC(=O)CSc1nnc(-c2ccc(OC)cc2)n1CC(C)C | -18.3% (inactive)
97 | COc1ccc(C)cc1NC(=O)NC1CCN(Cc2ccccc2)CC1 | 3% (inactive)
98 | Cc1ccc(C(C#N)c2ccc3c(C(F)(F)F)cc(C(F)(F)F)nc3n2)cc1 (stereo unspecified) | -12.2% (inactive)
99 | CC1C(=O)CCN(C(C)C)C1C (stereo unspecified) | -13.7% (inactive)
100 | O=C(Nc1ccc(N2CCN(C(=O)c3ccccc3)CC2)c(Cl)c1)c1ccco1 | -4.5% (inactive)
101 | O=C1C(=O)c2ccc(-c3ccccc3)cc2-c2ccccc21 | 47.5% (inactive)
